Source: ChEMBL document CHEMBL4513160, “CO-ADD screening of MMV (CH) - Small Polar Library”
The whole screen tested about 21,000 compounds, of which fewer than 10 showed an effect of 50% or more. Only a sample is shown. Entries with a potency or affinity are not part of this list.

These compounds were tested on Acinetobacter baumannii. Conditions: Concentration 300 ug.mL-1; ASSAY_TEST Inhibition of Bacterial Growth; detection method Absorption (OD600); MEDIA CAMHB; plate type 384well; NBS; CORNING #3640; time 18 hr.
`NS(=O)(=O)N1CCCNCC1` showed an Inhibition of 17.02%. `CCN(CC)C(=O)NCC[S+]([O-])C(C)(C)C` (stereo not given) was tested, and the Inhibition was 4.98%. With `CN(CCc1ccc(Br)cc1)C(=O)CCCN` the Inhibition was 4.12%. Compound `CNC(=O)c1c(C)cccc1NCCCOC` has an Inhibition of 4.81%. `COc1ccc(OCCCC(=O)NCCN(C)C)cc1` gave an Inhibition of 9.28%. With `COCCN1CCCN(C(=O)C(C)C)CC1` the Inhibition was -1.05%. `O=C1CN(C(=O)c2ccn(-c3ccccc3)n2)CCN1` showed an Inhibition of 1.11%. In the case of `NC1CCN(CC(=O)N2CCOCC2)CC1`, the Inhibition is reported as 3.07%. `CC(O)(CN)C(F)(F)F` (stereo not given) showed an Inhibition of -3.1%. `CC(N)CCNS(=O)(=O)c1ccccc1` (stereo not given) showed an Inhibition of 10.98%. For `NCC(=O)NCc1ccncc1`, the Inhibition was 9.5%. `O=C(Nc1cccc(CN2CCCC2=O)c1)C1CC1` was tested, and the Inhibition was 1.2%. Compound `CC(C)CCNC(=O)CCn1cc(Br)ccc1=O` has an Inhibition of 8.21%. `COc1ccc(C(=O)NCC2(C)COC2)c(F)c1F` showed an Inhibition of 4.61%. `CO[C@@H]1CN[C@@H](c2nc(C)no2)C1` was tested, and the Inhibition was -0.59%. `COCc1cccc(-c2nc(C3CCOC3)no2)n1` (stereo not given) showed an Inhibition of 9.25%. For `Cc1cc(=O)cc(C(=O)N2CCCC(C)(C#N)C2)o1` (stereo not given), the Inhibition was 0.52%. `CN(CCCS(C)(=O)=O)CC1CCN(CCO)CC1` showed an Inhibition of 0.5%. `O=C(c1cncc(F)c1)N1CC(N2CCCCC2)C1` showed an Inhibition of 2.2%. Compound `CN(CC1CCOCC1)C(=O)NCc1ccco1` has an Inhibition of 4.16%. `Cn1ccnc1CN(Cc1ccc(CO)o1)C1CC1` showed an Inhibition of 10.44%. `Cc1nc(C(C)(C)N)sc1C` showed an Inhibition of 11.05%. `Nc1nc(CCCNC(=O)Cc2ccsc2)cs1` was tested, and the Inhibition was 10.16%. `Cn1nnnc1SCc1cc(Cl)c2c(c1)OCCO2` was tested, and the Inhibition was 3.66%. Work on `O=S(=O)(c1ccco1)N1CCOCc2ccccc21` yielded an Inhibition of 6.19%. `N#Cc1ccc(OCC(O)CN2CCSCC2)cc1` (stereo not given) showed an Inhibition of 10.14%. For `Cc1cccc(C2NCCNC2=O)c1` (stereo not given), the Inhibition was 12.66%. In the case of `COCCN(Cc1cnn(C)c1)C(=O)C1CCNC1` (stereo not given), the Inhibition is reported as 2.42%. For `CN1CCN(C(C)(C)CNC(=O)Nc2cn[nH]c2)CC1`, the Inhibition was -0.91%. `O=C(NCCCOC(F)F)NCc1ccc(Br)o1` gave an Inhibition of 3.72%. Compound `O=C(NC1CCCOc2ccc(F)cc21)c1c[nH]nn1` (stereo not given) has an Inhibition of 8.95%. For `COC(=O)CN1CCN(C(=O)N(C)C)CC1`, the Inhibition was 20.07%. `COc1ccc(SCC(=O)NC2CCN(C)CC2)cc1` was tested, and the Inhibition was 2.47%. Work on `COCCN(C)C[C@@H]1CN(C(=O)C2CCC2)C[C@@H]1CO` yielded an Inhibition of 6.32%. With `CN(CCS(=O)(=O)c1ccc(Cl)cc1)CC(=O)N(C)C` the Inhibition was -3.7%. With `CSCC(=O)NC1CCCC1` the Inhibition was 5.49%. `CCS(=O)(=O)NCCCNS(=O)(=O)c1ccc(C)cc1` was tested, and the Inhibition was 0.89%. With `COc1ccc(Cl)cc1NC(=O)NC1CCS(=O)(=O)C1` (stereo not given) the Inhibition was 6.86%. Work on `O=C(Nc1ccc(NC(=O)C2CC2)nc1)c1ccsc1` yielded an Inhibition of 12.11%. Compound `COCCOCC(=O)N(C)C(C)c1ccncn1` (stereo not given) has an Inhibition of 0.44%. Compound `CCN(C(=O)CN1CCNC(=O)C1)c1ccc(F)cc1` has an Inhibition of 7.47%. `CNC[C@@H]1C[C@@H](O)CN1` was tested, and the Inhibition was 4.99%. In the case of `CC(C)c1noc(CN2CCSCC2)n1`, the Inhibition is reported as 17.17%. Compound `Cc1ccc(C(CN)N2CCOCC2)o1` (stereo not given) has an Inhibition of 1.38%. `CCc1nc(CNCC2CCN(CCO)CC2)no1` gave an Inhibition of 11.72%. In the case of `CCN(CC)C(C)CNC(=O)c1csc(NC(C)=O)n1` (stereo not given), the Inhibition is reported as 5.75%. `COCC(=O)Nc1ccc(-n2cccn2)nc1` showed an Inhibition of -2.46%. Compound `CCC(C)(CO)NC(=O)c1sc(COC)nc1C` (stereo not given) has an Inhibition of 6.56%. `CCC(N)C(=O)N1CCOCC1` (stereo not given) gave an Inhibition of 3.92%. In the case of `CC[C@H](N)C(=O)N1CC(Oc2c(C)cccc2C)C1`, the Inhibition is reported as 6.21%. Work on `O=C(NC1CCCOC1)c1ccc2c(c1)OCCO2` (stereo not given) yielded an Inhibition of 9.3%. In the case of `CCCN1CCC(N2CCC(C(N)=O)CC2)CC1`, the Inhibition is reported as -0.38%. `NC1CCN(Cc2ccc(F)c(F)c2)CC1` was tested, and the Inhibition was 10.51%. For `COc1cn(-c2ccccc2)nc1C(=O)NCC(C)C`, the Inhibition was 12.56%. Work on `c1cncc(N2CCCCC2)c1` yielded an Inhibition of 8.5%. Compound `Cc1cc(CN)n(C)n1` has an Inhibition of 8.01%. `Cc1nc(CC(=O)NCC(C)n2ccnc2)cs1` (stereo not given) was tested, and the Inhibition was 5.87%. Compound `CCc1noc(C(C)NC(=O)c2cccnc2C)n1` (stereo not given) has an Inhibition of 6.44%. Work on `COc1c(F)cccc1CN1C[C@H](O)[C@@H](N(C)C)C1` yielded an Inhibition of 9.85%. Work on `CC(C)(C)OC(=O)c1ncccc1N` yielded an Inhibition of 5.28%. Work on `CCC(=O)c1ccc(CN)cc1` yielded an Inhibition of 12.11%. `CSCC(=O)Nc1ccc(C(=O)NCC(F)(F)F)cc1` showed an Inhibition of 10.77%. Work on `CC(=O)N1CCN(CCNC(=O)c2cc(Br)c[nH]2)CC1` yielded an Inhibition of 4.86%. With `CNC(=O)C(C)(C)Oc1cccc(Cl)c1` the Inhibition was 6.59%. In the case of `O=C(C1CCC1)N(Cc1ccccn1)C1CC1`, the Inhibition is reported as 0.99%. `Cc1nccn1CC(=O)Nc1ccnn1C` was tested, and the Inhibition was 1.95%. With `CN(C)c1cc(CN)ccn1` the Inhibition was 11.49%. Compound `CCn1nc(C)cc1C(=O)NCCCc1cccnc1` has an Inhibition of 7.13%. In the case of `O=C1CC(C(=O)N2CCCC3(CCCCC3)C2)CCN1` (stereo not given), the Inhibition is reported as 7.27%. For `CCN(C)CCNC(=O)c1ccncc1I`, the Inhibition was 5.97%. `O=C(c1ccco1)N1C[C@H](O)[C@@H](N2CCCCC2)C1` gave an Inhibition of 9.48%. Work on `CNC(=O)c1cnc(OCC(F)(F)F)c(Cl)c1` yielded an Inhibition of 1.45%. `CC(=O)N(C1CC1)C(C)c1ccccn1` (stereo not given) showed an Inhibition of 3.11%. `O=C1NCCCCC1NS(=O)(=O)N1CCOCC1` (stereo not given) was tested, and the Inhibition was 3.3%. For `CCn1cc(NC(=O)C(C)n2cccn2)cn1` (stereo not given), the Inhibition was 0.68%. `CN(c1cccc(C(N)=O)c1)S(=O)(=O)c1ccccc1` gave an Inhibition of 7.68%. Work on `COc1cccc(NC(=O)NCC2CCN(C)CC2)c1` yielded an Inhibition of 9.08%. `Cc1cnccc1CN` was tested, and the Inhibition was 5.52%. `CN(Cc1nc(-c2ccc(F)cc2)cs1)CC(O)CO` (stereo not given) was tested, and the Inhibition was 8.94%. `CC(C)CN1CC(CN)OC1=O` (stereo not given) gave an Inhibition of 2.13%. With `O=C(CCN1CCc2[nH]cnc2C1)NCc1cccs1` the Inhibition was -3.55%. For `CCNS(=O)(=O)C1CCN(Cc2cc(F)cc(F)c2)C1` (stereo not given), the Inhibition was -0.23%. `C1CC(C2CCOC2)CCN1` (stereo not given) showed an Inhibition of 9.96%. In the case of `CCS(=O)(=O)CCN(C)CCOc1cccc(C#N)c1`, the Inhibition is reported as 3.26%. Compound `CC(N)c1nc2ccccc2n1C` (stereo not given) has an Inhibition of -1.51%.
